Data from PubChem BioAssay AID1508600 (Functional Genomics Laboratory (NCATS/FGL), 2020).
The whole screen tested about 53,000 sequences, of which about 3,700 (7%) were called active.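 The calls were made as follows: active = gene knockdowns whose robust z-score for IL-1 alpha signal is at least 2 or at most -2, so actives lie on both sides; inactive = the rest.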 Only a selection was taken, and actives are over-represented in it overall.

Experiment: Components of the Cytosolic LPS Sensing Pathway: Gene Identification via Genome-wide siRNA Screen;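 also: robust z of the log signal after scaling to non-targeting control siRNA wells of the plate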
Details: RAW264.7 macrophages, IL-1a HTRF, actives lie on both sides, screened at 100 nM (by protocol), cells primed 5 h with Pam3CSK4 first
Procedure, shortened: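 Read-out: IL-1a HTRF on supernatant, divided by plate negative-control median ×100, log-transformed and converted to robust z-score. Cells were RAW264.7 given 100 nM siRNA, Pam3CSK4-primed 5 hours, then LipidA-transfected 24 hour.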

Row | Sequence | z-score
1 | GGCCUAUUGUAAAAACCCATT against Taf1b | -2.56 (active)
2 | GGUUAAUGAGCUCUGUAAATT against Pknox1 | -0.508 (inactive)
3 | GCACUAUGACUACAAGAGUTT against Olfr1457 | -0.965 (inactive)
4 | GACCACACUCAUCCAGGCUTT against Gtpbp6 | 0.817 (inactive)
5 | GGUUCUGGUGGUGAAUGUGTT against Kcnd1 | -1.51 (inactive)
6 | CCUGGAGAGUGAUACGUUCTT against Serpina1f | -0.228 (inactive)
7 | CCAGUGUUUGACUUGACCATT against Dpysl3 | 0.228 (inactive)
8 | GGAGAUGAUUGACCGGCUATT against Epc1 | -1.03 (inactive)
9 | GAUUAAUAGUGGUUUCUGATT against Olfr1219 | -0.219 (inactive)
10 | CCAGUUUUCGACACAAUUCTT against Cma1 | 0.645 (inactive)
11 | GGGAGGACAGUCAUUGGUUTT against Phldb1 | -1.84 (inactive)
12 | GGAACUUUCCUUUUUUGUCTT against Serpinb5 | 0.889 (inactive)
13 | GGAAAAUCUUGACUUCAUCTT against Cbwd1 | -0.316 (inactive)
14 | CGUUCAGUGUCUGCAGGUUTT against Mrps12 | -0.0575 (inactive)
15 | GGGAGAGUCUUGGCAACUUTT against Btbd17 | -2.12 (active)
16 | GGCUGUCCGUACCUAUAAATT against Cpb1 | -1.26 (inactive)
17 | GGGAUAGUUACCUAAGACATT against Adarb2 | 0.593 (inactive)
18 | CCGCGUCUUGCUAUGGAAGTT against Baiap2l2 | 0.79 (inactive)
19 | CCUACAGAUAGGUAUGUAGTT against Exo1 | -2.07 (active)
20 | GGCUAGGUAAUCACUGGGUTT against Fate1 | 0.987 (inactive)
21 | GGAUAUGCUCUCUUGGCUCTT against Ctsk | -2.07 (active)
22 | CGAAACACCAGAUGUAUUCTT against Gck | -0.551 (inactive)

Row | Sequence | z-score
23 | GGCUGUGUUGUCGAUUUCCTT against Nkain3 | 0.351 (inactive)
24 | GGAGAACCCAUUAAAGAAATT against Amd1 | 0.408 (inactive)
25 | GGUCCUCCCAUAAUCUAGUTT against Lrrc75a | 1.18 (inactive)
26 | GGCUAUCACCUCCAACACCTT against Fkbp8 | -1.04 (inactive)
27 | GGGUGUUGUGUCCUCUCAATT against Gckr | 0.0744 (inactive)
28 | GGAAGACAAUCGCUGCGUGTT against Tet3 | 0.927 (inactive)
29 | CGGGACUAUUAUUACUCCATT against Ap2m1 | -1.22 (inactive)
30 | GGCUCGUCAAAUCAAGUAUTT against H2bc6 | -2.37 (active)
31 | GCCCGUCGGAUAUAAGAUUTT against Cd247 | -0.351 (inactive)
32 | GACACCCUGUGACACCAAGTT against Sprr1b | -0.597 (inactive)
33 | CGGAAGGAAGUGCCUAAACTT against Rcc2 | 0.668 (inactive)
34 | CCAAACAACCAGCUAAUAUTT against Mia3 | -0.375 (inactive)
35 | GGAGCUGUAUGACCAUGCCTT against Rab25 | -2.03 (active)
36 | GGCCUAAUUUCCUCUAAUATT against Padi1 | 0.452 (inactive)
37 | CCUGAUAAGCAAAUACGGCTT against Rep15 | -0.893 (inactive)
38 | CGUGGUCGUGAGAUGUUUGTT against Chid1 | 1.35 (inactive)
39 | GGGAAGCCUUUUUUAUCGGTT against V1rb5 | 0.838 (inactive)
40 | GGUUUUGAGAAGAUAACUCTT against Zfp236 | 0.67 (inactive)
41 | GGUAUUGAGUGAUAACUACTT against Klhdc7a | 1.29 (inactive)
42 | GGCAAAAUAUUGCACAGCGTT against Tsga10 | -0.474 (inactive)
43 | GGAGCGAUUCACAAAUUACTT against Tapt1 | 3.05 (active)
44 | GUUGAACAAUCUUGUCCUGTT against Rps25 | 0.518 (inactive)

Row | Sequence | z-score
45 | GGACUUUGUGAUCUUUCCATT against Pias2 | -0.57 (inactive)
46 | GGCAGAUUGAUAAAAUUCATT against Stag1 | -0.223 (inactive)
47 | GGACGGGAUUGAGCCUAUGTT against Eif4e | 1.65 (inactive)
48 | GGUGCAACCAGUGUGUGAUTT against St6galnac6 | 4.22 (active)
49 | GGCUCAAGUAUGAGUCUCATT against Calhm2 | 0.73 (inactive)
50 | GCGAUAUUUCAAGAGAAGCTT against Evc2 | -0.372 (inactive)
51 | GGGAAAUGGUGAAUCACAGTT against Dpp8 | 2.25 (active)
52 | GGAGUAGUAGCUAUUAUAUTT against Kctd9 | 1.89 (inactive)
53 | GCUAUACAAAGGCUACUCUTT against Hectd3 | 0.379 (inactive)
54 | GGACGAGGACCAGCUAGAATT against Txn2 | -2.07 (active)
55 | GGCCGGUGCCUUUUAUUCUTT against Spib | 3.26 (active)
56 | GGAAACCUGAUACUAACAATT against Afmid | -1.88 (inactive)
57 | GCUGGAAACCCGUAUACUATT against Krt23 | 2.16 (active)
58 | GGUCUUGGUCCCUGAGAAATT against Ddit4l | 0.23 (inactive)
59 | GGACUUGGGUUUCAAUUCCTT against Ddx27 | -0.876 (inactive)
60 | GCUGGGUUGCUGAUUUUUGTT against Arl5a | -0.881 (inactive)
61 | GGAGCAUCAUUAUUCUGCATT against Gm527 | -0.0903 (inactive)
62 | CCCUAAGACGAAGGAAAUGTT against Pdrg1 | -0.844 (inactive)
63 | GAGCCAAGUACCAUCUAUATT against Olfr389 | 2.28 (active)
64 | GCUGGCUGUUGGAUAAGUGTT against Olfr1112 | 2.45 (active)
65 | ACAAAGAAGCGAUUUCUAUTT against Wtip | 1.32 (inactive)
66 | GGAUCAUUUGAAAUUGCUGTT against Dmac2l | 2.88 (active)

Row | Sequence | z-score
67 | CCAGGACAAUAACUCUGAGTT against Aatk | -1.28 (inactive)
68 | GGCAUCUGUUACCCAGAAUTT against Zfp384 | -1.92 (inactive)
69 | GGAGAAUCUUAGAGAUUAUTT against Pramel1 | 0.722 (inactive)
70 | CCAUCUCUUACUAUCCAUGTT against Cmbl | -1.03 (inactive)
71 | GGAUUGCUUCACCACAUGUTT against Fes | 2.44 (active)
72 | GGUGUUAUCUGCAUCAUCATT against Cyp4f15 | -1.42 (inactive)
73 | GGUCUCAGUUUCUCAGAAUTT against Siglece | -1.62 (inactive)
74 | GGAUUUGAGGUUCAUAUAATT against Cdk20 | -2.48 (active)
75 | GCUAUGUGUACAGCUGCUGTT against Vmn1r62 | 0.21 (inactive)
76 | GCCAACGAAAAAUGACCUCTT against Wnt2 | -0.046 (inactive)
77 | GGAGAUCACCUACGACAUGTT against Lgals8 | 0.446 (inactive)
78 | GGAACUUCAUAAACACUUGTT against Oas3 | -0.545 (inactive)
79 | CCUUGACCUUAAUGUCUUCTT against Fgf23 | 2.05 (active)
80 | GGCCCAGCAAAAAAAGAAGTT against Usp46 | -0.397 (inactive)
81 | GGUCACGAUUCUGUCAGACTT against Ctnnal1 | 3.57 (active)
82 | GGAGCUGUCAUUUAAGAAATT against Sorbs2 | 2.42 (active)
83 | GGCCUCAACUAAGAACCCUTT against Pcdh1 | -0.298 (inactive)
84 | GGCUUUCUUUUUGAAAGAATT against Arhgap10 | 0.78 (inactive)
85 | CGAAGUGAAGAUUUACAGCTT against Nol10 | -0.106 (inactive)
86 | GGUCGUAUGGUGCUCAAGATT against Pira1 | -1.76 (inactive)
87 | GGCCAAAAAAACAUACAAGTT against Zbtb21 | 4.91 (active)
88 | GGACAACUCAAUUCUAAAATT against 4921522P10Rik | -1.22 (inactive)

Row | Sequence | z-score
89 | CGGAGAGGAUUUCAUCGAATT against Azgp1 | 0.0877 (inactive)
90 | GCGAGAAUUCUCUUCCAAUTT against Gsx2 | 2.33 (active)
91 | CGGAUUAGUAUAAAUGUAGTT against Prss16 | -0.109 (inactive)
92 | GCAUGCGUGAGAAACUGAUTT against Clec2e | -0.152 (inactive)
93 | GGGAGUUUCAGACCAGUGUTT against Atp5g3 | -0.097 (inactive)
94 | GGAAAUGCCACCAAAGAACTT against Slc38a11 | -0.168 (inactive)
95 | GGAGGAUGCAAUUUUUAACTT against Sult1e1 | 0.771 (inactive)
96 | GGCCUUCAGUCAAGCAUCATT against Myom1 | 0.906 (inactive)
97 | CCUCAAUUGGAUAAAGAAGTT against Gzma | 1.7 (inactive)
98 | GGACCAAGGAGCAUUGAAATT against Fkbp7 | 1.06 (inactive)
99 | CCAUUGCAUGCAAUGACUATT against S100a10 | -1.25 (inactive)
100 | CGUUUGACCAAAACAGAAUTT against Fbxw10 | 0.709 (inactive)
101 | GGUGGUAAUAGACAAACACTT against Ctdnep1 | -0.749 (inactive)
102 | GGAAUCCUUUUCUUUCUAATT against Slc13a1 | 0.0492 (inactive)
103 | GGCUGAACUGAUCCUGUACTT against Kcnh3 | -2.22 (active)
104 | GGCAGCUGAAGAUUAUGGATT against Tagln | 0.837 (inactive)
105 | CGUUUUACCACCGUGUGCUTT against Gfra1 | -0.284 (inactive)
106 | GGAAGAUGAGAAAAUUCCATT against Ccni | -0.44 (inactive)
107 | GCCUAAGGAUCCUGGGUUATT against Orai3 | 1.43 (inactive)
108 | GCAAGCUGAGCAUUGAUGATT against Csk | 0.0106 (inactive)
